Vaccinia mCherry – qHTS for Stage-Specific Inhibitors of Vaccinia Orthopoxvirus: mCherry Reporter Primary qHTS | Potency, µM (doses to about 36.5 µM), for inactives: at the highest dose activity change, negative = inhibition, hits mostly inhibitors | actives 0.63% (n = 310,000) | Vaccinia virus mCherry reporter infection, fluorescence; calls by dose curve; tested in A549 cells; further: potency means the concentration at half of the fitted maximal effect; nearly all actives have a fitted effect of over 35% in size
VACV Venus inh – qHTS for Stage-Specific Inhibitors of Vaccinia Orthopoxvirus: Venus Reporter Primary qHTS; actives 0.46% (n = 330,000); AID 720580, 2013; Vaccinia virus Venus reporter expression, fluorescence; Potency, µM (series often up to 36.5 µM), inactives show at the highest dose activity change, negative = inhibition, most hits filed as inhibitors; calls by dose curve; tested in A549 cells; further: potency means the concentration at half of the fitted maximal effect; nearly all actives have a fitted effect of over 30% in size
HCMV inh – qHTS Assay for inhibitors of the human cytomegalovirus (HCMV) | AID 1259415, 2018 | activity change, negative = inhibition, % at 57.5 µM | HFF cells, HCMV-luciferase reporter, 72 h; active compounds read low | actives 4.5% (n = 410,000); in the data active means activity change below about -60%; inconclusive means no clear call, values can overlap the other calls; inactive means above about -39%
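Screen run at 2 compound doses on HFFs infected with reporter HCMV, MOI 1 PFU/cell. Luciferase activity from cell lysates at 72 h post infection gave inhibition relative to buffer-only and Salinomycin wells.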
HCV inh – qHTS Assay for Inhibitors of Hepatitis C Virus (HCV); Huh7.5.1 HCVcc-Cre infection, luciferase reporter, 44 h; actives 3.4% (n = 340,000); Potency, µM (doses to about 41.8 µM), without a hit: top-dose activity change, negative = inhibition, hits mostly inhibitors; active means well fitted inhibition curve with a large enough effect; inconclusive means small, poorly fitted or top-dose-only effect, or another doubt; inactive means no such curve, though single readings can be large or run the other way; further: potency means the concentration at half of the fitted maximal effect
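Luciferase read-out (15 sec integration) after a 15 min room-temperature substrate step quantifies HCVcc-Cre infection. Cells, 1,000 per well, had compound added 4 h post-plating, then virus at ~0.5 moi, and were cultured 44 h.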
FMDV inh – High Throughput Screening for Foot and Mouth Disease Virus Antivirals. actives 1.2% (n = 410,000). Potency, µM (doses to about 57.9 µM), without a hit: top-dose activity change, negative = inhibition, actives largely listed as inhibitors. FMDV antiviral cell-based qHTS. AID 1159524, 2015; calls by dose curve; tested in HEK293T cells; further: read-out not given here; potency means the concentration at half of the fitted maximal effect; nearly all actives have a fitted effect of over 45% in size
* hit, by the source's call; i = inactive; u = inconclusive; x = not tested or not shown. Sampled rows, rich in hits. Any-hit rate of the full collection: about 7.3%. On the % scale 0 is the no-effect control and ±100 the full control effect.

SMILES | Vaccinia mCherry | VACV Venus inh | HCMV inh | HCV inh | FMDV inh
CC1CCC2(CC1)NC(=O)N(CC(=O)Nc1ccc(F)cc1)C2=O (configuration not stated) | x | x | -26.9 | 6.4% | -24.7%
CN(C)c1nc(N)c([N+](=O)[O-])c(N2CCCCCC2)n1 | x | x | 5.1 | 3.2% | -21.1%
O=C1NC(c2ccccc2Cl)Nc2ccccc21 (configuration not stated) | x | x | 22.9 | -11.6% | -22.5%
CCCC(NC(C)C(=O)N1C(C(=O)O)CC2CCCCC21)C(=O)OCC (configuration not stated) | -3.9% | 0.9% | x | x | 26.2%
Cc1cccc(C)c1NC(=O)CN(C)CCc1ccccc1 | 23.5% | 0.9% | 27.0 | x | -19.0%
CC1(C)CC(=O)C2=C(C1)N=C1c3ccccc3C(=O)C1C2c1ccc(Cl)cc1 (configuration not stated) | u | u | -71.1* | 12.6µM* | u
Cc1ccc(C)c(Oc2cc(NC(=O)CCCn3nc(C)c([N+](=O)[O-])c3C)cc([N+](=O)[O-])c2)c1 | u | u | -87.6* | 12.6µM* | 0.0%
CCOc1ccccc1/C=N/NC(=O)c1c(C)nc2ccc(Br)cn12 | x | x | 6.7 | -22.4% | u
CCCCNc1ncnc2c1nnn2C | i | -14.4% | 54.1 | x | -7.7%
O=C(Nc1ccc(-c2csc(-c3ccccc3)n2)cc1)c1ccccc1Cl | u | u | -66.6* | u | x
O=C(COc1ccc(/C=N/NC(=O)c2cc3ccccc3o2)cc1Br)Nc1ccccc1 | u | u | -100.4* | u | -37.5%
CCOCCCNC(=O)c1cc(Cl)c(NC(=O)C2=C(C)OCCS2)cc1OC | -27.2% | -24.8% | -80.1* | u | -1.1%
Cc1ccc(C)c(CN2C[C@H](Sc3nc4ccccc4[nH]3)C[C@H]2C(=O)N2CCCN(C)CC2)c1 | -18.5% | -8.8% | x | x | 10.0%
CN1CCN(CC(O)(c2ccc(Cl)cc2)c2ccc(Cl)cc2)CC1 | -18.0% | -15.5% | u | 3.16µM* | -22.1%
Cc1c(C(=O)N(CCO)C(C)C)cnn1-c1ncc2c(n1)-c1ccccc1CCC2 | -0.6% | -7.6% | x | x | 8.7%
COc1ccc(OC)c(/C=C/C(=O)N2CCCc3ccccc32)c1 | i | -12.4% | -30.7 | 10µM* | 8.3%
Cc1ccc2nc(/N=C(\N)NC(=O)N3c4ccccc4Sc4ccccc43)nc(C)c2c1 | i | -8.0% | -65.4* | u | -28.1%
CCCN(CCC)C(=O)c1cc(S(=O)(=O)N2CCCCC2)c[nH]1 | i | -9.7% | 56.8 | 4.47µM* | -18.6%
O=C(Cc1ncc(C(F)(F)F)cc1Cl)NNc1cccc(F)n1 | x | x | -37.1 | 9.1% | -3.2%
COc1cc(/C=C/C(=O)c2ccc3c(c2)OCCO3)cc(OC)c1OC | x | x | -99.5* | u | u
Cc1ccc(F)cc1CNC(=O)c1sc2ncnc(NCC3CCCO3)c2c1C (configuration not stated) | i | -18.2% | x | x | -18.5%
CCCC(=O)N(Cc1cc2cc(OC)ccc2[nH]c1=O)c1ccccc1OC | i | 2.4% | u | x | -24.8%
O=S1(=O)CCOC[C@H](CC2CCCCC2)N1Cc1ccc(Cl)cc1 | -4.2% | -17.6% | -19.8 | 18.4% | -23.7%
COc1cc(C2C3=C(COC3=O)Oc3cc4c(cc32)OCO4)cc(OC)c1O (configuration not stated) | 31.6µM* | u | -79.4* | -18.4% | -17.4%
COc1cc(CNC(=O)c2cnc(SC)nc2-c2ccccc2)cc(OC)c1OC | 3.8% | 1.1% | 0.1 | x | -3.8%
SMILES | Vaccinia mCherry | VACV Venus inh | HCMV inh | HCV inh | FMDV inh
CN(C)c1ccc(CNc2ncnc3sccc23)cc1 | -24.0% | -17.5% | -82.0* | 1.78µM* | u
CSc1ccc2nnc(-c3ccc(C)cc3)n2n1 | 25.2% | -9.9% | x | x | x
CC(C)(C)NC(=O)COC(=O)CNC(=O)C1CCCCC1 | 38.5% | -9.3% | x | x | x
CCOc1ccc(NC(=O)CSc2ncc(-c3ccc(F)cc3)n2Cc2ccco2)cc1 | -24.6% | -9.9% | -27.0 | 10µM* | -15.0%
Cc1ccc(N(C)C(=O)c2cc(S(=O)(=O)N3CCOCC3)cn2C)cc1 | -9.9% | -8.9% | -22.0 | x | -2.9%
CCC(C(=O)NC1CCCCC1)N(Cc1cccs1)C(=O)CCC(=O)Nc1cc(C)on1 (configuration not stated) | 3.8% | -4.1% | -10.9 | 11.2µM* | -13.7%
Cc1ccc(-c2cc(C(F)F)nc(NCc3cccs3)n2)cc1 | -10.5% | -12.7% | 28.0 | u | -4.7%
O=C(Nc1ccc(F)cc1)c1cccn1-c1nnc(N2CCCCC2)s1 | -6.1% | -5.4% | 0.0 | x | 12.8%
CCN(C(=O)C1CCN(c2nc(-c3ccc(OC)cc3)no2)CC1)c1ccccc1 | -21.3% | u | -1.5 | 10µM* | u
CCCOc1ccc(C(=O)Nc2nc(C)c(Cc3ccc4c(c3)OCO4)s2)cc1 | u | 10µM* | u | 3.55µM* | -19.0%
COc1ccc2c(c1)c(/C=C/c1cc[n+](C)cc1)cn2C | u | 28.0% | -97.6* | -20.8% | u
COCC1CCCN(Cc2ccc3c(c2)CN(C(=O)c2cc(-c4ccccc4)n[nH]2)CCO3)C1 (configuration not stated) | -7.6% | -17.2% | x | x | -20.2%
COC(=O)C(Cc1ccccc1)N1CCS(=O)(=O)CC1 (configuration not stated) | -5.0% | -16.8% | -69.5* | -6.2% | -3.8%
CC12CCC3C(CCC4(O)CC(O)CCC34C=O)C1(O)CCC2C1=CC(=O)OC1 (configuration not stated) | u | 1µM* | -100.2* | u | u
Cc1cccc(C(O)c2ncc(-c3ccccc3F)[nH]2)c1C (configuration not stated) | 27.7% | -3.7% | 37.5 | x | 64.5%
O=C(Nc1nncs1)C1CC(=O)N(CCc2ccc(F)cc2)C1 (configuration not stated) | -1.5% | 0.0% | -66.0* | 8.5% | 1.6%
CCc1ccc2c(c1)C1(C(=O)N2)N2CCCC2C(C(=O)c2ccc3ccccc3c2)C12C(=O)Nc1ccccc12 (configuration not stated) | 28.2µM* | 12.6µM* | u | u | -28.9%
COc1cccc(CNCCSc2nnnn2C)c1OCc1ccc(Cl)cc1Cl | i | -15.5% | -60.6* | x | -28.4%
CN=c1sc(C(=O)Nc2cccc(Cl)c2)cc(=O)n1C | x | x | -66.0* | -8.4% | -22.1%
CCOc1ccc(NC(=O)CN(C)C(=O)Cc2ccc3c(c2)OCCO3)cc1OCC | -10.7% | -9.3% | 24.2 | x | -6.8%
CCCCCCCCCc1ccc(OCCOCCO)cc1 | -21.2% | u | x | x | 11.2µM*
